According to the supplement of paper PMC10477191:
± gives the standard deviation of the averaged measurements.

system: Drosophila ezoana antennal basiconic sensillum ab6; assay: odor-evoked OSN spike response (post minus pre-stimulus); higher = stronger neuronal excitation; conditions: odor dilution: 10^-4
Method: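 Single sensillum recordings from antennal basiconic sensilla of D. ezoana. A 500 ms pulse of odorant (10^-4 in mineral oil or DMSO) was delivered; the response is the change in action potential frequency between the 1 s pre- and post-stimulus windows (spikes/s).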

Row | SMILES | odor-evoked OSN spike response [spikes/s]
1 | COC(=O)c1ccccc1O [Methyl salicylate] | 58.3 ± 32
2 | CCOC(=O)C(C)O (stereo not given) [Ethyl lactate] | 58 ± 18
3 | CC(=O)CCC=C(C)C [6-methyl-5-hepten-2-one] | 58.1 ± 30
4 | CCOC(C)=O [Ethyl acetate] | 55.2 ± 25
5 | Oc1ccccc1 [phenol] | 73 ± 38
6 | CCCCCCO [1-hexanol] | 77.5 ± 29
7 | C/C=C/C(=O)OCC [Ethyl crotonate] | 71.1 ± 37
8 | CC(=O)C(C)O (stereo not given) [acetoin] | 69.8 ± 40
9 | OCCc1ccccc1 [2-phenylethanol] | 53 ± 31
10 | C=CC(O)CCCCC (stereo not given) [1-octen-3-ol] | 143 ± 47
11 | CCCCCCCC(C)=O [2-nonanone] | 54.7 ± 22
12 | CCOC(=O)CC(C)O (stereo not given) [Ethyl-3-hydroxybutyrate] | 93.1 ± 33
13 | CCOC(=O)c1ccccc1 [ethyl benzoate] | 66.1 ± 26
14 | CCCC(=O)OCC [ethyl butanoate] | 52.1 ± 29
15 | CCCCCC(=O)OCC [ethyl hexanoate] | 52.2 ± 20
16 | CCCCCOC(C)=O [pentyl acetate] | 67.9 ± 20
17 | CCCCCCCC(C)O (stereo not given) [2-nonanol] | 55.7 ± 33
18 | CCCCCC(C)=O [2-heptanone] | 60.9 ± 21
19 | COc1ccccc1O [guaiacol] | 123 ± 36
20 | CCCCC(C)O (stereo not given) [2-hexanol] | 67.3 ± 33
